Source: PubChem BioAssay (Tox21)
Results filed as inconclusive are left out. A call without a number means that no potency is given here. Active and inactive are the calls of the source. Calls follow the shape of the dose curve; as a rule, active = well fitted curve in the direction sought with a large enough effect in the repeat runs; inconclusive = weak or mixed curves; inactive = no such curve, though single readings can be large; an effect the other way counts as inactive or inconclusive.

Assays:
[1] = Human pregnane X receptor (PXR) small molecule agonists, qHTS cell viability counter screen (AID 1346977); also: nearly all actives have a fitted effect of over 50% in size; also: potency is read from the fitted curve at half-maximal effect
Method in brief: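 Same-well viability read: CellTiter-Fluor added after 23 hr compound exposure, fluorescence measured 1 hr later. Cells were PXR-Luc HepG2 seeded at 2,000/well in 5% charcoal-stripped FBS medium, rested 5 hr before dosing at 37 C.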

[2] = Caspase-3/7 induction in HepG2 cells by small molecules, qHTS assay (AID 1346978); also: nearly all actives have a fitted effect of over 15% in size
Method in brief: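 Wild-type HepG2 cells (2,000/well) were settled 5 h at 37 C, 5% CO2, then exposed to compounds in DMSO for 17 h. Caspase-3/7 activity was read by luminescence 30 min after adding Caspase-Glo 3/7 reagent at room temperature.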

[3] = Caspase-3/7 induction in CHO-K1 cells by small molecules, qHTS cell viability counter screen (AID 1346979); also: nearly all actives have a fitted effect of over 35% in size; also: potency is read from the fitted curve at half-maximal effect
Method in brief: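 Cytotoxicity counter screen: CellTiter-Fluor added to compound-treated wild-type CHO-K1 cells at 16 h (37C, 5% CO2), fluorescence measured 1 h later; same wells as caspase-3/7 measurement.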

[4] = Caspase-3/7 induction in CHO-K1 cells by small molecules, qHTS assay (AID 1346980); also: nearly all actives have a fitted effect of over 15% in size
Method in brief: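 Wild-type cells were seeded at 1,500 per well and settled 5 hr at 37 C, 5% CO2, then exposed to DMSO-dissolved compounds for 17 hr. Caspase-Glo 3/7 reagent was added, and luminescence was read after 30min at room temperature.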

[5] = Caspase-3/7 induction in HepG2 cells by small molecules, qHTS cell viability counter screen (AID 1346981); also: nearly all actives have a fitted effect of over 30% in size; also: potency is read from the fitted curve at half-maximal effect
Method in brief: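 In this quantitative HTS counter screen, compounds delivered in DMSO were left on unmodified HepG2 cells for 16 hr at 37 C. Viability was then determined fluorometrically with CellTiter-Fluor, in parallel with caspase-3/7 induction in the same wells.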

[6] = target: Nuclear receptor subfamily 1 group I member 2 (Homo sapiens) (UniProt O75469); experiment: Human pregnane X receptor (PXR) small molecule agonists, qHTS assay (AID 1346982); also: nearly all actives have a fitted effect of over 35% in size; also: potency is read from the fitted curve at half-maximal effect
Method in brief: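 Reporter HepG2 cells expressing PXR-Luc are cultured in charcoal-stripped FBS (5%), treated with compounds for 24 hr at 37 C, and assayed by ONE-Glo luminescence after 30 min at room temperature.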

[7] = target: Cytochrome P450 2D6 (Homo sapiens) (UniProt P10635); experiment: Cytochrome P450 Family 2 Subfamily D Member 6 (CYP2D6) small molecule antagonists: luciferase reporter qHTS assay (AID 1671196); also: nearly all actives have a fitted effect of over 50% in size; also: potency is read from the fitted curve at half-maximal effect
Method in brief: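 Test chemicals meet CYP2D6 plus proluciferin substrate (10 min, RT); NADPH regenerating solution then drives turnover for 1 h. Detection reagent halts the reaction; luminescence measured after 20 min.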

[8] = target: Nuclear receptor subfamily 1 group I member 2 (Homo sapiens) (UniProt O75469); experiment: CYP3A4 induction through human pregnane X receptor (PXR) by small molecules, qHTS assay (AID 1346984); also: nearly all actives have a fitted effect of over 40% in size
Method in brief: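 Induction measured in HepG2-based DPX-2 cells co-expressing human PXR and a CYP3A4 promoter-driven luciferase. After a 24-hour compound exposure, cells received CYP3A4 luciferin substrate at 3uM final for 3 hours, and light output was then recorded.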

[9] = target: Nuclear receptor subfamily 1 group I member 2 (Homo sapiens) (UniProt O75469); experiment: Human pregnane X receptor (PXR) activation by small molecules, qHTS assay (AID 1346985); also: nearly all actives have a fitted effect of over 40% in size
Method in brief: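 DPX-2 cells (HepG2 co-transfected with a PXR response element and a CYP3A4-promoter luciferase construct) were seeded at 2,000 per well, rested 5 hr at 37C, then exposed to DMSO-dissolved compounds for 24 hr. Activation was read as luciferase luminescence.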

Nuclear receptor subfamily 1 group I member 2 (Homo sapiens), sequence (O75469 whole entry, looked up): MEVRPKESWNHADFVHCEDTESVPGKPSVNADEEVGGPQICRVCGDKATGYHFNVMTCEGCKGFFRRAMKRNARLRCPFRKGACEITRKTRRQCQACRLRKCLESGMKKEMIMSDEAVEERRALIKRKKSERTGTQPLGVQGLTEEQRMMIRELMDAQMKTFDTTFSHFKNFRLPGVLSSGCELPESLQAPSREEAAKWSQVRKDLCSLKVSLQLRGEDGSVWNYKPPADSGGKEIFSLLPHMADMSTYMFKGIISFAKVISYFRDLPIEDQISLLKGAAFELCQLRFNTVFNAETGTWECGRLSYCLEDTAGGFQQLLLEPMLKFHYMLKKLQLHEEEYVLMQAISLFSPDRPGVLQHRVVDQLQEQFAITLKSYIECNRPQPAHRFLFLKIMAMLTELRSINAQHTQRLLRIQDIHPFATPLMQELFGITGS
Cytochrome P450 2D6 (Homo sapiens), sequence (P10635 whole entry, looked up): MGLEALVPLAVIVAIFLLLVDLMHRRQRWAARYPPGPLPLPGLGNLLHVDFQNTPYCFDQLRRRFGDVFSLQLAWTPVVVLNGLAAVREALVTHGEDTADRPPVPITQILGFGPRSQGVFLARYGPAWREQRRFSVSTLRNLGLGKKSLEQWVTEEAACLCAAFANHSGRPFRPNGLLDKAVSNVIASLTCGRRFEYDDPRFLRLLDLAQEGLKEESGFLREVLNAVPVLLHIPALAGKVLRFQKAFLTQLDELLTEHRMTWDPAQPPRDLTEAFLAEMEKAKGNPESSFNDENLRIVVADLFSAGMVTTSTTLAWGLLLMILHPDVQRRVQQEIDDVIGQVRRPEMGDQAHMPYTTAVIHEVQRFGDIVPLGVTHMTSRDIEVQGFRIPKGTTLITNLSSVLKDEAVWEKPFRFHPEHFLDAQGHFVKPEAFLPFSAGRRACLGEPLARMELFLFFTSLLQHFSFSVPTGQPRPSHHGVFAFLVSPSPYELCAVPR

| SMILES | Potency [1] | Potency [2] | Potency [3] | Potency [4] | Potency [5] | Potency [6] | Potency [7] | Potency [8] | Potency [9] |
| --- | --- | --- | --- | --- | --- | --- | --- | --- | --- |
| OC[C@@H](O)[C@@H](O)CO | inactive | inactive | inactive | inactive | inactive | inactive | inactive | – | – |
| CC/C=C\CCCCCO | inactive | inactive | inactive | inactive | inactive | inactive | inactive | – | – |
| CCc1ccc(Br)cc1 | inactive | inactive | inactive | inactive | inactive | inactive | inactive | – | – |
| CC[N+](CC)(CC)CCOC(=O)C(C1CCCC1)C1CCCC1 | inactive | inactive | inactive | inactive | inactive | inactive | 1.95 µM (active) | – | – |
| CC(C)OC(=O)C(O)(CC(=O)O)CC(=O)O | inactive | inactive | inactive | inactive | inactive | 48.6 µM (active) | inactive | – | – |
| O=[N+]([O-])c1ccc(O)cc1C(F)(F)F | 48.6 µM (active) | inactive | 24.3 µM (active) | inactive | 43.3 µM (active) | – | 14.2 µM (active) | – | – |
| S=c1nccc[nH]1 | inactive | inactive | inactive | inactive | inactive | inactive | 31.8 µM (active) | – | – |
| Nc1nc(N)nc(-c2cc(Cl)ccc2Cl)n1 | inactive | inactive | inactive | inactive | inactive | – | inactive | inactive | inactive |
| C=Cc1ccccc1C=C | inactive | inactive | inactive | inactive | inactive | 109 µM (active) | 79.4 µM (active) | – | – |
| Nc1ccc(NCCO)c([N+](=O)[O-])c1 | 48.6 µM (active) | inactive | 43.3 µM (active) | inactive | 48.6 µM (active) | inactive | 35.6 µM (active) | – | – |
| O=C1CCCCCCCCCCCCCCCO1 | inactive | inactive | inactive | inactive | inactive | inactive | inactive | – | – |
| O=C(O)Cc1ccccc1Nc1c(Cl)cccc1Cl | inactive | inactive | inactive | inactive | inactive | inactive | inactive | – | – |
| CCCCCCCCCCOC(=O)c1ccccc1C(=O)OCCCCCCCC | inactive | inactive | inactive | inactive | inactive | inactive | inactive | – | – |
| ClCCl | inactive | inactive | inactive | inactive | inactive | inactive | inactive | – | – |
| CC(C)CCOC(=O)/C=C/c1ccccc1 | inactive | inactive | inactive | inactive | inactive | inactive | inactive | – | – |
| Cc1ccc(-c2ccccc2)cc1 | inactive | inactive | inactive | inactive | inactive | inactive | inactive | – | – |
| O=C(O)Cc1ccc2c(c1)C(=O)c1ccccc1CO2 | inactive | inactive | inactive | inactive | inactive | – | inactive | – | – |
| CCCCCC(C)OC(=O)COc1ccc(Cl)c2cccnc12 (stereo unspecified) | inactive | inactive | – | inactive | inactive | 24.3 µM (active) | inactive | – | – |
| CC(CO)Oc1ccccc1 (stereo unspecified) | inactive | inactive | inactive | inactive | inactive | – | 41.2 µM (active) | – | – |
| CCCCCC/C=C\CCCCCCCC(=O)O | inactive | inactive | – | inactive | inactive | – | inactive | – | – |
| O=C(/C=C/c1ccccc1)OC/C=C/c1ccccc1 | inactive | inactive | inactive | inactive | inactive | – | inactive | – | – |
